Data reported in the supplement of paper PMC7156485.
Structures can show the parent of a compound that is named as a salt. ± gives the standard deviation of the averaged measurements.

These compounds were tested on TDF (assay: cell number relative to DMSO (% of DMSO); higher = more cells (less growth inhibition / toxicity)). Conditions: concentration: 10 µM; 24 h.
Summary of the method: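 In 384-well plates holding 800 HCC1569 or TDF cells per well in RPMI with 10% FBS, compounds were tested at 10 µM for 24 h at 37 °C in triplicate. Fixation used 3.7% formaldehyde. Staining used a rabbit anti-H1.0 antibody with an AlexaFluor 647 secondary, plus DAPI. Each value, H1.0 nuclear intensity or cell number, is a median of replicates shown as percent of the plate control, and HCC1569 values were smoothed for positional effects.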
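Further: TDF denotes transformed human dermal fibroblasts of mesenchymal origin.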

SMILES | cell number
Cl.N=C(N=C(N)N)N1CCOCC1 [Moroxydine.HCl] | 120
C=C1C(=CC=C2CCCC3(C)C2CCC3C(C)CCCC(C)C)CC(O)CC1O (stereo not given) [Alfacalcidol] | 101
CCCCCC(=O)c1c(O)c(Cl)c(OC)c(Cl)c1O [1-(3,5-dichloro-2,6-dihydroxy-4-methoxyphenyl)-1-hexanone] | 90
CS(=O)(=O)O.O=C1Nc2ccc(-c3cccnc3)cc2C1=Cc1ccc[nH]1 [JAK3 Inhibitor VI] | 47.7
O=C1c2c(O)ccc(O)c2C(=O)c2c(NCCNCCO)ccc(NCCNCCO)c21 [Mitoxantrone] | 3.71 ± 2.7
CC(C)NCC(O)c1ccc(O)c(O)c1 (racemic) [DL-Isoproterenol] | 108
CC1=CCC2(C)CCC(O)(C(C)C)C2C(OC(=O)c2ccc(O)cc2)C1 (stereo not given) [Ferutinin] | 102
CSCC[C@@H](C=O)NC(=O)[C@H](CC(C)C)NC(=O)[C@H](CC(C)C)NC(C)=O | 95.5
C=C(C)C1CCC2(C(=O)O)CCC3(C)C(CCC4C5(C)CCC(O)C(C)(C)C5CCC43C)C12 (stereo not given) [Betulinic acid] | 108
N#CC(=C(N)Sc1ccccc1N)c1cccc(C(O)c2ccncc2)c1 (stereo not given) [MEK Inhibitor I] | 86.8
COc1cc2c(Nc3ccc(NC(=O)c4ccccc4)cc3)ncnc2cc1OCCCN1CCOCC1 | 44
Cc1scc2c1N(C(=O)CN1CCN(C)CC1)c1ccccc1NC2=O.Cl.Cl [Telenzepine.2HCl] | 99.1
O=C1c2ccccc2-c2n[nH]c3cccc1c23 [JNK Inhibitor II] | 112
CCCC(=O)Oc1ccc2[nH]c(C(=O)c3cc4ccccc4[nH]3)cc2c1 [PDGF Receptor Tyrosine Kinase Inhibitor II] | 92.3
COc1cc(CNC(=O)CCCCC=CC(C)C)ccc1O [Capsaicin] | 99.2 ± 2.3
CC(C)(C=O)Cc1cc(C(C)(C)C)c(O)c(C(C)(C)C)c1 | 106
CC(C)C[C@@H](C(=O)O)c1cc(-c2ccc(C(F)(F)F)cc2)cc(-c2ccc(C(F)(F)F)cc2)c1 | 92.4
NC(=O)c1cccc(NC(=O)/C=C/c2c[nH]c3ccccc23)c1 [(E)-3-(3-(1H-indol-3-yl)acrylamido)benzamide] | 103

SMILES | cell number
CN1C(C(=O)Nc2ccccn2)=C(O)c2sccc2S1(=O)=O [Tenoxicam] | 87.8
COc1ccccc1N1CCN(CCCNc2cc(=O)n(C)c(=O)n2C)CC1.Cl [Urapidil hydrochloride] | 102
CCCCCOc1ccccc1C(O)CC#CCCCC(=O)OC (stereo not given) | 106
CSc1ccc2c(c1)N(CCC1CCCCN1C)c1ccccc1S2.Cl (stereo not given) [Thioridazine hydrochloride] | 90.6
COc1ccc(Cl)cc1C(=O)NCCc1ccc(S(=O)(=O)NC(=O)NC2CCCCC2)cc1 [Glyburide] | 102
N#Cc1c(N(CC(=O)[O-])CC(=O)[O-])sc(C(=O)[O-])c1CC(=O)[O-].[Sr+2].[Sr+2] | 109
Cc1cc(CS(=O)(=O)c2ccccc2)cc(OCc2ccc(CN3CCC[C@@H]3CO)cc2)c1 [PF-543 hydrochloride] | 90.2
OC[C@@H](O)[C@H]1NC[C@@H](O)[C@H]1O [1,4-Dideoxy-1,4-imino-D-mannitol hydrochloride] | 104
Cl.NC(CO)C(=O)NNCc1ccc(O)c(O)c1O (stereo not given) [Benserazide hydrochloride] | 95.6
CCN(NO)C1=CC(=O)C(=O)C=C1 [ET-3,4-dephostatin] | 97.7
C=CCc1ccccc1OCC(O)CNC(C)C.Cl (stereo not given) [Alprenolol hydrochloride] | 91
OC1CCN2Cc3ccccc3N=C12 (stereo not given) [Vasicine] | 105
CN(C)C(=O)N=NC(=O)N(C)C [N,N,N',N'-Tetramethylazodicarboxamide] | 103
COc1ccc2c3c1OC1CC(O)C=CC31CCN(C)C2 (stereo not given) [Galanthamine] | 110
COc1cc2ncc(-c3ccccc3)nc2cc1OC [Tyrphostin AG 1296] | 106
O=C(O)c1ccc(NC(=O)[C@H](CC2CCCC2)n2cnc(C(F)(F)F)c2)nc1 | 100
O=C(CCCCCCc1ccccc1)c1ncc(-c2ccccn2)o1 [7-phenyl-1-[5-(2-pyridinyl)-1,3-oxazol-2-yl]-1-heptanone] | 104
